Test results reported in the supplement of paper PMC11732987, “Enantioselective OTUD7B fragment discovery through chemoproteomics screening and high-throughput optimisation” (Communications Chemistry, 2025).

Assays:
Test in all cases: log2 ratio of Biotin-Ahx-Ub-VS probe labelling (fragment/DMSO); higher = less target engagement (more negative = stronger competition), active = hit call of the paper (q ≤ 0.05, log2 ratio ≤ -1)
Settings in all cases: compound concentration: 200 uM; treatment time: 3 h
USP9X = USP9X (UniProt Q93008)
USP9X, sequence (Q93008 whole entry, the tested form may be a part): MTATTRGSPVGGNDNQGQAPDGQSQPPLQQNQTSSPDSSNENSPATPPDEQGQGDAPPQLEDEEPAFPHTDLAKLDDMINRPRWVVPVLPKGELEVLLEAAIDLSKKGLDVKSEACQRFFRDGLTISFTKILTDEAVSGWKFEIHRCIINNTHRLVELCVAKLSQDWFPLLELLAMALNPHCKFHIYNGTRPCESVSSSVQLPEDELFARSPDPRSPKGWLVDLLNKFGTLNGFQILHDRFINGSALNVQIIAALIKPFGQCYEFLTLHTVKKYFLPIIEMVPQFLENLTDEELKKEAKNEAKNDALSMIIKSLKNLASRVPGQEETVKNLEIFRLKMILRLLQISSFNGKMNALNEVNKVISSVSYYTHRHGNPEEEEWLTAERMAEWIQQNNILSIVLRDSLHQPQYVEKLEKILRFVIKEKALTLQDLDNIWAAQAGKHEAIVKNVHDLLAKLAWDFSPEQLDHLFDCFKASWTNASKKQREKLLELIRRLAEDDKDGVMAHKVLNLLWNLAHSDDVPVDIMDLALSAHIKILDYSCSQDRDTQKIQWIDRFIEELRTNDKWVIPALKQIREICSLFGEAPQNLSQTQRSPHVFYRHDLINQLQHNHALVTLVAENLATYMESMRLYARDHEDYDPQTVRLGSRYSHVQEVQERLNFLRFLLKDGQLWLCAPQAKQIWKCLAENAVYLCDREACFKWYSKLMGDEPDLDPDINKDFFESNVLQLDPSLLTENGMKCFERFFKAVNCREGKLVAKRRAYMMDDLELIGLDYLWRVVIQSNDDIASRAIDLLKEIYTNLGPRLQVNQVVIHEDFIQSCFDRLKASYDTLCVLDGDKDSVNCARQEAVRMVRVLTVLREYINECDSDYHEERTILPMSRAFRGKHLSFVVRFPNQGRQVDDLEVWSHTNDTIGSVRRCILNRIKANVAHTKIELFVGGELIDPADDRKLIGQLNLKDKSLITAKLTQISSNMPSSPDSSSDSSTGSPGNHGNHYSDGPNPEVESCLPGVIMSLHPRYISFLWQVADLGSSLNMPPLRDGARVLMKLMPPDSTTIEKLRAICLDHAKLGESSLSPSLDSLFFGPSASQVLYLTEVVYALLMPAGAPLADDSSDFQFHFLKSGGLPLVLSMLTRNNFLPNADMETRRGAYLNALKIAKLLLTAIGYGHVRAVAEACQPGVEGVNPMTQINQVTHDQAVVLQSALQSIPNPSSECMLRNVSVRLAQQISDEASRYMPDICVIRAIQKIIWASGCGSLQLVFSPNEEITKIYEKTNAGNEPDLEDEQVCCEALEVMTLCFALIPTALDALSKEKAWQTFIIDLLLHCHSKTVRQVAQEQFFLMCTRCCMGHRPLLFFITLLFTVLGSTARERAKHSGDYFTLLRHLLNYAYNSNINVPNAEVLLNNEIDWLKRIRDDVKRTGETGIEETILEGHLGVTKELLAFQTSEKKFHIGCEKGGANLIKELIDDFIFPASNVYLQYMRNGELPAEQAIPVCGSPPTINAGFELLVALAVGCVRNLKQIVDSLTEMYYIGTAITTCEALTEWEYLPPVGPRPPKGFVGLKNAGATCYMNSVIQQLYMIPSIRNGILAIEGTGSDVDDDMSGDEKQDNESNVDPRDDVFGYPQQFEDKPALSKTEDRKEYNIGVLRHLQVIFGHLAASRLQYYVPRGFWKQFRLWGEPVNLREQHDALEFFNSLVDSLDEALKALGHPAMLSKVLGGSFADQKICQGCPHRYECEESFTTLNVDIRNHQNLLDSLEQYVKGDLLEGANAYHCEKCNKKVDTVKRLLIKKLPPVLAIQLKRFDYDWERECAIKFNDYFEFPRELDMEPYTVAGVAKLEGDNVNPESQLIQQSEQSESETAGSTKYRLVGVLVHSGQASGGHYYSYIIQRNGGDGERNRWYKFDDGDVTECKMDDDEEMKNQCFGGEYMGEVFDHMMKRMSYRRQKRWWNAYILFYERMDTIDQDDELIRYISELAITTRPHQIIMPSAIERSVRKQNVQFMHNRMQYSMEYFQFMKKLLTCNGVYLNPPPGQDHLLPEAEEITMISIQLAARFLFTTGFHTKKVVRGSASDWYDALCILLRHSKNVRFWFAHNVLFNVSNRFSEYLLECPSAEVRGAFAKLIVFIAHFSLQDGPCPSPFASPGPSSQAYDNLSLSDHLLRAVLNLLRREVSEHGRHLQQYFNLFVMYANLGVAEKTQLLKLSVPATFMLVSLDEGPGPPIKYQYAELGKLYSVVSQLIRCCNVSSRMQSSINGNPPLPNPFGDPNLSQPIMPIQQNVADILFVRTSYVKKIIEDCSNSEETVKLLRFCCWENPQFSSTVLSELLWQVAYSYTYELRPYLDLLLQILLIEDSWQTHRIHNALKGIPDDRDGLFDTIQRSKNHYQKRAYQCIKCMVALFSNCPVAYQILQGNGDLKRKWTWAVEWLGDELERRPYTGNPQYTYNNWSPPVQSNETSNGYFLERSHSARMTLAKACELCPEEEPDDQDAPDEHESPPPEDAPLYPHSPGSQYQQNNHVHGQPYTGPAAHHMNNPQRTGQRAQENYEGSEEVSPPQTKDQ
How it was run: (§1)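 HEK293T lysate in Tris/CHAPS/IGEPAL buffer with protease inhibitors (495 µg per sample) was given fragment at 200 µM or vehicle for 3 h, in triplicate. It then received Biotin-Ahx-Ub-VS at 0.5 µM final for 1 h. Labelled DUBs were NeutrAvidin-enriched, digested with LysC and trypsin, and run by diaPASEF LC-MS/MS. Values are average log2 fragment/vehicle ratios by unpaired t-test on global-median-normalised Spectronaut quantities of proteins with ≥2 unique peptides.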

UniProt O00487 = molecular target: UniProt O00487
How it was run: as §1

UniProt O00507 = molecular target: UniProt O00507
UniProt O00507, sequence (O00507 whole entry): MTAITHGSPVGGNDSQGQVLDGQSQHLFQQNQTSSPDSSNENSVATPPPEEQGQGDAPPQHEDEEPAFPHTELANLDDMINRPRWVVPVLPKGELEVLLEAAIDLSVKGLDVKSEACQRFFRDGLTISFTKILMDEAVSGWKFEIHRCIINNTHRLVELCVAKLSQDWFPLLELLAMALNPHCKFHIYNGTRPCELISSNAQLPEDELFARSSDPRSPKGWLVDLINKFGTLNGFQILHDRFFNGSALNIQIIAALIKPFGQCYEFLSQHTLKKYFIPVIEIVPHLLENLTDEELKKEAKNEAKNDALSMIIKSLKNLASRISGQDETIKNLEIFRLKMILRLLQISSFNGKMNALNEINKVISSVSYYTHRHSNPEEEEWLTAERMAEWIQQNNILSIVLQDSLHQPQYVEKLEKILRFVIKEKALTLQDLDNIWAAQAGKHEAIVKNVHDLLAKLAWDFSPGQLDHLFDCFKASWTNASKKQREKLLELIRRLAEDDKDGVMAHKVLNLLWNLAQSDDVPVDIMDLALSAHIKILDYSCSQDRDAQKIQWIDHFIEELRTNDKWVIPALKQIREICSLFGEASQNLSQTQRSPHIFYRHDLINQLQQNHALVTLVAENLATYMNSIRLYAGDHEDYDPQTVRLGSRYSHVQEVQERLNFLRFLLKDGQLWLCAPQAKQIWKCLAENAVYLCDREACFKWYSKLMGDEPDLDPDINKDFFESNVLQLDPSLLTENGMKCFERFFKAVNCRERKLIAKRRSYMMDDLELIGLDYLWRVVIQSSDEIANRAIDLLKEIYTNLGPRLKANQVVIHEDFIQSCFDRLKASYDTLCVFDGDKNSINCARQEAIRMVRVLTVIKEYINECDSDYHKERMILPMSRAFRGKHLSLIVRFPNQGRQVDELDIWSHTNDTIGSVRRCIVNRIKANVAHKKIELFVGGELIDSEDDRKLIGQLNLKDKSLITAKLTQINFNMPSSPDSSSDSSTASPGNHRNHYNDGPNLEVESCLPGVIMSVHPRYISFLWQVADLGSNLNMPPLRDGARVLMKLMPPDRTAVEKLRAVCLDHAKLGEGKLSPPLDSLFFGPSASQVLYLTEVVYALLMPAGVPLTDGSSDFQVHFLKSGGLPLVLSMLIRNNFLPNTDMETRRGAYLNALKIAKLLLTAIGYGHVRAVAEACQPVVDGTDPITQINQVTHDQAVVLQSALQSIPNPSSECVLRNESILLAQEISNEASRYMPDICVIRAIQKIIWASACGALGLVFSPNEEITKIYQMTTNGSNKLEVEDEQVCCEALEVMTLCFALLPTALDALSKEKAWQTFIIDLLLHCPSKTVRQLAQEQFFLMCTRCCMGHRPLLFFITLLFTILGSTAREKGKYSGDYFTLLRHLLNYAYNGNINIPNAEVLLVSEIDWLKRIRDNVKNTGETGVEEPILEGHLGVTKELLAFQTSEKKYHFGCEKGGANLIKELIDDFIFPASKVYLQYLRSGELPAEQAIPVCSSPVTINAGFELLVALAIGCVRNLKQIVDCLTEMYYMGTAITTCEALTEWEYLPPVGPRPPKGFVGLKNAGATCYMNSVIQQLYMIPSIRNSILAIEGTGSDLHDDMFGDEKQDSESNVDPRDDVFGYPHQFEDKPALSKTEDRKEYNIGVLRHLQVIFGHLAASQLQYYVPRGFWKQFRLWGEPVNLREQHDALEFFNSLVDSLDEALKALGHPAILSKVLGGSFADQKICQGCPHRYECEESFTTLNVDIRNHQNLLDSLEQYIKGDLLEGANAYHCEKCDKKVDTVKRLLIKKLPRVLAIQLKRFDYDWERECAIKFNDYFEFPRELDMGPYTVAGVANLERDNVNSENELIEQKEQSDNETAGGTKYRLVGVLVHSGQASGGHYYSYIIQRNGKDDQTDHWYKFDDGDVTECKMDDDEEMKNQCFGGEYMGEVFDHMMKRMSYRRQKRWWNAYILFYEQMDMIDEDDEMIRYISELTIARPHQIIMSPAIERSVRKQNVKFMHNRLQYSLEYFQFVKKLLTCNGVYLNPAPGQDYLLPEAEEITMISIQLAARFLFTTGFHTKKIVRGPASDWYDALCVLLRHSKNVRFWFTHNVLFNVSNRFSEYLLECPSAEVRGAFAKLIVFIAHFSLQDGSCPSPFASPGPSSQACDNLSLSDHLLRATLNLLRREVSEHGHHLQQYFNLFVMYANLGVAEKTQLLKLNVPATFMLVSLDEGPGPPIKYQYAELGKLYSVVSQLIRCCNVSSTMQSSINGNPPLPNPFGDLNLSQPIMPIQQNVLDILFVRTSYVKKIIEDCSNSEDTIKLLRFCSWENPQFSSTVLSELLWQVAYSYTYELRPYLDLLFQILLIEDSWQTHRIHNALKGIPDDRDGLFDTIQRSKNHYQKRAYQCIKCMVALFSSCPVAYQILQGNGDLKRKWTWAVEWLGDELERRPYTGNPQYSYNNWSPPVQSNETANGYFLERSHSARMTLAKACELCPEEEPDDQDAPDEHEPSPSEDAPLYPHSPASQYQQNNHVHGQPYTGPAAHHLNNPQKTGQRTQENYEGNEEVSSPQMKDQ
How it was run: as §1

UniProt P51784 = molecular target: UniProt P51784
How it was run: as §1

UniProt Q5T2D3 = molecular target: T1, UniProt Q5T2D3
T1 sequence (whole entry): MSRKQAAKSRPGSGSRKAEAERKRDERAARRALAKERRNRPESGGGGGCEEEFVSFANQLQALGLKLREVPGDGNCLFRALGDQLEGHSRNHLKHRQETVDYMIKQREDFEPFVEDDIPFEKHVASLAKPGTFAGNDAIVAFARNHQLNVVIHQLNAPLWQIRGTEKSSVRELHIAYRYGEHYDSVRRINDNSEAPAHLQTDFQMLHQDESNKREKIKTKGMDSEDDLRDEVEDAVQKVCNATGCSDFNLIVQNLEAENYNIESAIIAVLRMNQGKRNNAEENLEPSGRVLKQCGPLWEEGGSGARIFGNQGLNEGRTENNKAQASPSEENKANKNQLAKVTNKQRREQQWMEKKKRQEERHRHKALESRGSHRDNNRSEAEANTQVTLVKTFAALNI
How it was run: as §1

UniProt Q8TE49 = molecular target: T2, UniProt Q8TE49
T2 sequence (whole entry): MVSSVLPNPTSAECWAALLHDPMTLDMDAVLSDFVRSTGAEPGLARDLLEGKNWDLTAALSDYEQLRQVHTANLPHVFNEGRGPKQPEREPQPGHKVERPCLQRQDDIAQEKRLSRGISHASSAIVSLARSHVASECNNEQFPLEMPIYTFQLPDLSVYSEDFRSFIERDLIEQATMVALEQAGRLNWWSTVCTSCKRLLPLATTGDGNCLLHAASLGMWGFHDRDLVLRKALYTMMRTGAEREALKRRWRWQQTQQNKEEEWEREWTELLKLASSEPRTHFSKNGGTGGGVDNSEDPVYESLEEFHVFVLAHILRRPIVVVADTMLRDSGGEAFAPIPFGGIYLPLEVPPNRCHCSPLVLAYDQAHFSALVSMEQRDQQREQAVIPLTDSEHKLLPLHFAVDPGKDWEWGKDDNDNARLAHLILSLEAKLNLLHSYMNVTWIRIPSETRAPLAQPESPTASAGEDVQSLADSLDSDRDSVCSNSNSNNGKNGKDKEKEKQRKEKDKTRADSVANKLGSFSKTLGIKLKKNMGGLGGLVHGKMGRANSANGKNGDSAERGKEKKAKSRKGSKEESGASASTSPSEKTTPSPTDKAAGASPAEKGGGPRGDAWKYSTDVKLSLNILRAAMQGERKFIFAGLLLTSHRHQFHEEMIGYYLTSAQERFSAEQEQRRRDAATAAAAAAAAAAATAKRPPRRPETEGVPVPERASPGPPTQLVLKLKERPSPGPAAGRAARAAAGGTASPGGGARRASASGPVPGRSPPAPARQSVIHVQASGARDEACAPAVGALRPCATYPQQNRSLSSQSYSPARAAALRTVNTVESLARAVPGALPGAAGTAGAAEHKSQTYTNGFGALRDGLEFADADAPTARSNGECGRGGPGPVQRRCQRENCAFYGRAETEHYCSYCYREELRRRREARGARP
How it was run: as §1

UniProt Q9P2H5 = molecular target: T3, UniProt Q9P2H5
T3 sequence (whole entry): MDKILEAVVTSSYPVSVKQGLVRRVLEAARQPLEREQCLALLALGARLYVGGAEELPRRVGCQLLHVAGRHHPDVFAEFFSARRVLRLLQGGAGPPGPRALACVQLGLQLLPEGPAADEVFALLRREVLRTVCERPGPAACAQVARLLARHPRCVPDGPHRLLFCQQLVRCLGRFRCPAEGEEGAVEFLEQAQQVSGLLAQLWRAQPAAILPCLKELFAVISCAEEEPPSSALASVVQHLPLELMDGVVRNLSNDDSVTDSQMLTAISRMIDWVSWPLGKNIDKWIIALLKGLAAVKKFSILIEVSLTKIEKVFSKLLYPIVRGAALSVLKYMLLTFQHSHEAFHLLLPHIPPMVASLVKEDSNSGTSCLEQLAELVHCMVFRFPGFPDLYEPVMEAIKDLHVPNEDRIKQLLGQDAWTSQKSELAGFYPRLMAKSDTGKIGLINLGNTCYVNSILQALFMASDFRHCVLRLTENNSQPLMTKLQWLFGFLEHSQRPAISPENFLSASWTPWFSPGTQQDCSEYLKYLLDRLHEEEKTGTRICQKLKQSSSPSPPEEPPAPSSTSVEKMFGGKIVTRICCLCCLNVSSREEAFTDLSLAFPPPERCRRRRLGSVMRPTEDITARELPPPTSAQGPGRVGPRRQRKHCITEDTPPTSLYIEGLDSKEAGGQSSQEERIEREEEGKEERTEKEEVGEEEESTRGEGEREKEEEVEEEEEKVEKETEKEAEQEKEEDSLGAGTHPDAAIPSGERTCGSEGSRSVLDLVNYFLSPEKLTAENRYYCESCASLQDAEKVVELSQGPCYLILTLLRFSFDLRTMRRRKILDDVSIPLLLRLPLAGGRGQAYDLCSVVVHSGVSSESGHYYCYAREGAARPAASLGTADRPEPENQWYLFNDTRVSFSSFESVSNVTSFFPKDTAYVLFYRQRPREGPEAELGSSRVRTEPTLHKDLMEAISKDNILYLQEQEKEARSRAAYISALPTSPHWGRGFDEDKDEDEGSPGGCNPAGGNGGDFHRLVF
How it was run: as §1

UniProt Q9UGI0 = molecular target: T4, UniProt Q9UGI0
T4 sequence (whole entry): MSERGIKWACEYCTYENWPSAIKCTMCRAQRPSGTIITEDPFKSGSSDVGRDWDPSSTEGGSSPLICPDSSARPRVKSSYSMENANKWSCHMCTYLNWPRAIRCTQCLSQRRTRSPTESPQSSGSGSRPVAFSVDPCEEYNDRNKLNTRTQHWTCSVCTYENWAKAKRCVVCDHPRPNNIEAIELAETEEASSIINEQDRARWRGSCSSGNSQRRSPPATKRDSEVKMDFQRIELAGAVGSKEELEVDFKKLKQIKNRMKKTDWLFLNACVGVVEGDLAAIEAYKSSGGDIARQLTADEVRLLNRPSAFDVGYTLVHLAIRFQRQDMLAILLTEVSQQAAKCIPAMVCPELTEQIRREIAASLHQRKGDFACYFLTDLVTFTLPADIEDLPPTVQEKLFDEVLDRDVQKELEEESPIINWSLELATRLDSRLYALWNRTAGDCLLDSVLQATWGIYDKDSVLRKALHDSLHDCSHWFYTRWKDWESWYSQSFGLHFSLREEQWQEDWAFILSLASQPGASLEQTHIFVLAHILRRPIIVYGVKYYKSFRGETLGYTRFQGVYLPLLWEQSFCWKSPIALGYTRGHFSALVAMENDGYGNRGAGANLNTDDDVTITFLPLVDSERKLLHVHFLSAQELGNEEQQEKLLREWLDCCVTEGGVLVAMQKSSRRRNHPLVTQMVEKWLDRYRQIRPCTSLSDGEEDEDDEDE
How it was run: as §1

YOD1 = molecular target: T5, YOD1 (UniProt Q5VVQ6)
T5 sequence (whole entry): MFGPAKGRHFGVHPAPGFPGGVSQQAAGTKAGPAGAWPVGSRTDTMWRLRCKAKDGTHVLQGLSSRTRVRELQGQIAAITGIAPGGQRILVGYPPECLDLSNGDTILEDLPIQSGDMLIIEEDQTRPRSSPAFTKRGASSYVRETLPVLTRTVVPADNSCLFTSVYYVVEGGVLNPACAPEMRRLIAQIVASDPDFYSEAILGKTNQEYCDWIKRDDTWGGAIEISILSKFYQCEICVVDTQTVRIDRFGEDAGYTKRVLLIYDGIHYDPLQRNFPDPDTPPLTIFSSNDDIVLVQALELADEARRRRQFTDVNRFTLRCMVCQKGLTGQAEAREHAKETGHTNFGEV
How it was run: as §1

Measured: log2 ratio of Biotin-Ahx-Ub-VS probe labelling

Cc1ccc(N(CCC#N)C(=O)CCl)cc1C
active: UniProt Q8TE49 -2.2 | UniProt Q9UGI0 -1.49
inactive: USP9X -0.324 | UniProt O00487 -0.246 | UniProt O00507 -0.369 | UniProt P51784 -0.0613 | UniProt Q5T2D3 -0.0739 | UniProt Q9P2H5 -0.14 | YOD1 0.0402
